# Measurements: PubChem BioAssay (Tox21)
# Records with an inconclusive call do not appear. Entries that show only a call come without a potency. Calls of active or inactive are those of the source. Unless noted, calls follow the shape of the full dose curve.
# Columns and labels:
# [1] = qHTS assay to identify small molecule agonists of the peroxisome proliferator-activated receptor delta (PPARd) signaling pathway - cell viability counter screen (AID 743211; active = well fitted curve in the direction sought with a large enough effect in the repeat runs; an effect the other way counts as inactive or inconclusive; also: nearly all actives have a fitted effect of over 55% in size)
# Method in brief: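 PPARd-bla HEK293H cells (UAS-beta-lactamase reporter) were treated with compounds for 17 h at 37 C. Viability was then read in the same wells by CellTiter-Glo luminescence after 30 min at room temperature.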
# [2] = biological target: Peroxisome proliferator-activated receptor delta (Homo sapiens) (UniProt Q03181); experiment: qHTS assay to identify small molecule agonists of the peroxisome proliferator-activated receptor delta (PPARd) signaling pathway (AID 743212)
# Sequence of Peroxisome proliferator-activated receptor delta (Homo sapiens) (Q03181 whole entry, looked up): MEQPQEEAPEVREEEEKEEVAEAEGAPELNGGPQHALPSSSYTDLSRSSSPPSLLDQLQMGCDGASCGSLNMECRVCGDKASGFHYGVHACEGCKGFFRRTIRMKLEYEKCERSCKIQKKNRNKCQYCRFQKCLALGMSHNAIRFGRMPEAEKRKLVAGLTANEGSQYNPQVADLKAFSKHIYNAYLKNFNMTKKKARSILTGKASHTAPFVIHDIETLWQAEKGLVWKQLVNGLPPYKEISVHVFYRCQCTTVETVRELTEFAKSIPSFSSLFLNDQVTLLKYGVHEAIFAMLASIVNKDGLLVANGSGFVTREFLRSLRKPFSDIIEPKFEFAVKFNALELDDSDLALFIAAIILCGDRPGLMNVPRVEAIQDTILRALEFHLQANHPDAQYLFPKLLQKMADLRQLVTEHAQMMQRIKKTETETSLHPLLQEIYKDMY
# Method in brief: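 Steps: seed PPARd-bla HEK293H cells; incubate 5 h, 37 C, 5% CO2; add compounds in DMSO; incubate, 37 C; add LiveBLAzer B/G FRET substrate; hold 2 h at room temperature; measure fluorescence.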
# [3] = biological target: Peroxisome proliferator-activated receptor delta (Homo sapiens) (UniProt Q03181); experiment: qHTS assay to identify small molecule antagonists of the peroxisome proliferator-activated receptor delta (PPARd) signaling pathway (AID 743215; active = well fitted inhibition curve with a large enough effect in the signal ratio in the repeat runs, not every such curve was filed as active; the % refers to the signal ratio;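 also: cells stimulated with agonist L165041 at 300 nM final during compound exposure; series mostly up to about 62 µM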)
# Method in brief: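 Fluorescence from cleaved LiveBLAzer B/G FRET substrate (2 h, room temperature) reports PPARd-driven beta-lactamase in HEK293H UAS-bla cells. Cells had been treated 17 h at 37 C with compound plus 300 nM final L165041.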
# [4] = qHTS assay to identify small molecule agonists of the farnesoid-X-receptor (FXR) signaling pathway - cell viability counter screen (AID 743218; active = well fitted curve in the direction sought with a large enough effect in the repeat runs; an effect the other way counts as inactive or inconclusive; also: nearly all actives have a fitted effect of over 45% in size)
# Method in brief: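 Readout: CellTiter-Glo luminescence, 30 min RT, multiplexed after the FXR-bla FRET reading. HEK 293T FXR-UAS-bla cells received compound 5 h post-plating and were incubated 16 h at 37 C.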
# [5] = qHTS assay to identify small molecule antagonists of the farnesoid-X-receptor (FXR) signaling pathway - cell viability counter screen (AID 743221; active = well fitted cell-killing curve with a large enough effect in the repeat runs, not every such curve was filed as active; also: nearly all actives have a fitted effect of over 50% in size)
# Method in brief: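 FXR-UAS-bla HEK 293T cells were treated with test compounds plus chenodeoxycholic acid (50 uM final) for 16 h at 37 C. Cell viability in the same wells was then read as CellTiter-Glo luminescence after 30 min at room temperature.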
# [6] = biological target: Vitamin D3 receptor (Homo sapiens) (UniProt P11473); experiment: qHTS assay to identify small molecule agonists of the vitamin D receptor (VDR) signaling pathway (AID 743222)
# Sequence of Vitamin D3 receptor (Homo sapiens) (P11473 whole entry, looked up): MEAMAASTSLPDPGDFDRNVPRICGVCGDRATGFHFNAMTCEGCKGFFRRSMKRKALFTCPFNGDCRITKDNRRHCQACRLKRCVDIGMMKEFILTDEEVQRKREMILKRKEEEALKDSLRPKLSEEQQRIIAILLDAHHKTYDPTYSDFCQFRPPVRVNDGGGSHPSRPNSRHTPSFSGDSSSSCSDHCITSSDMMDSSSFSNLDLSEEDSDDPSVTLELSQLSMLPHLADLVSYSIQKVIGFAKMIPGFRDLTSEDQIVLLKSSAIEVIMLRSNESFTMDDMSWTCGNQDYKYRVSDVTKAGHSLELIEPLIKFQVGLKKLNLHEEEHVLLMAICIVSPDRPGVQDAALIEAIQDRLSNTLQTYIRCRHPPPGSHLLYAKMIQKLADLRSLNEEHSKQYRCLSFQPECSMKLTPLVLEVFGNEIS
# Method in brief: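 Following 4 h attachment at 37C, VDR-bla cells (2,000 per well) received DMSO-dissolved compounds or controls. After 16 h incubation, LiveBLAzer B/G FRET substrate was added and fluorescence read 2 h later at room temperature.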
# [7] = biological target: Vitamin D3 receptor (Homo sapiens) (UniProt P11473); experiment: qHTS assay to identify small molecule antagonists of the vitamin D receptor (VDR) signaling pathway (AID 743223; active = well fitted inhibition curve with a large enough effect in the signal ratio in the repeat runs, not every such curve was filed as active; the % refers to the signal ratio)
# Method in brief: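 VDR-bla cells were plated, incubated 4 h at 37C, then given compound and 1alpha,25-dihydroxyvitamin D3 (3 nM final). After 16 h at 37C, LiveBLAzer B/G FRET substrate was added for 2 h at room temperature and fluorescence read.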
# [8] = qHTS assay to identify small molecule agonists of the vitamin D receptor (VDR) signaling pathway - cell viability counter screen (AID 743224; active = well fitted curve in the direction sought with a large enough effect in the repeat runs; an effect the other way counts as inactive or inconclusive; also: series mostly up to about 63 µM; nearly all actives have a fitted effect of over 50% in size)
# Method in brief: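 In parallel with the bla FRET readout, cytotoxicity toward VDR-bla cells after 16 h compound exposure was assessed by CellTiter-Glo, with luminescence recorded after a 30 min room-temperature incubation.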
# [9] = qHTS assay to identify small molecule antagonists of the vitamin D receptor (VDR) signaling pathway - cell viability counter screen (AID 743225; active = well fitted curve in the direction sought with a large enough effect in the repeat runs; an effect the other way counts as inactive or inconclusive; also: nearly all actives have a fitted effect of over 50% in size)
# Method in brief: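 VDR-bla HEK 293T cells, 4 h pre-incubation at 37C, then compound plus 1-alpha,25-dihydroxyvitamin D3 (3 nM final) for 16 h. After the beta-lactamase FRET read, CellTiter-Glo was added to the same wells; luminescence after 30 min at room temperature.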
# [10] = qHTS assay to identify small molecule agonists of the NFkB signaling pathway - cell viability counter screen (AID 1159515); also: series mostly up to about 61 µM; nearly all actives have a fitted effect of over 55% in size
# Method in brief: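 Plate 2,000 NFkB-bla ME-180 cells/well; incubate overnight. Add compounds, 5 hr at 37 C. Add FRET substrate, 1.5 hr RT. Add CellTiter-Glo, 30 min RT; read luminescence.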
# [11] = qHTS assay to identify small molecule agonists of the endoplasmic reticulum stress response signaling pathway (AID 1159516; active = well fitted activation curve with a large enough effect in the signal ratio in the repeat runs, not every such curve was filed as active; the % refers to the signal ratio)
# Method in brief: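 Beta-lactamase expression from the ER stress response element in HeLa reporter cells is quantified with the LiveBLAzer B/G FRET substrate, read at 405 nm excitation after 2 hr at room temperature, following 5 hr compound treatment at 37 C.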
# [12] = qHTS assay to identify small molecule agonists of the endoplasmic reticulum stress response signaling pathway - cell viability counter screen (AID 1159517); also: series mostly up to about 61 µM; nearly all actives have a fitted effect of over 50% in size
# Method in brief: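 After overnight attachment, ESRE-bla HeLa cells were treated with Tox21 library compounds for 5 hr. CellTiter-Glo luminescence, read 30 min post-addition at room temperature, reported viability.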
# [13] = qHTS assay to identify small molecule antagonists of the retinoid-related orphan receptor gamma (ROR-gamma) signaling pathway - cell viability counter screen (AID 1159520; active = well fitted curve in the direction sought with a large enough effect in the repeat runs; an effect the other way counts as inactive or inconclusive; also: nearly all actives have a fitted effect of over 50% in size)
# Method in brief: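 Cytotoxicity was read from cellular ATP (CellTiter-Glo luminescence) after 16 hr at 37 C with 1 uM doxycycline induction. The inducer was added 2 hr after compound transfer to Tet-on ROR gamma CHO cells.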
# [14] = biological target: Nuclear receptor ROR-gamma (Homo sapiens) (UniProt P51449); experiment: qHTS assay to identify small molecule antagonists of the retinoid-related orphan receptor gamma (ROR-gamma) signaling pathway (AID 1159521; active = well fitted curve in the direction sought with a large enough effect in the repeat runs; an effect the other way counts as inactive or inconclusive)
# Method in brief: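 Tet-on RORγ CHO cells carrying a ROR response element–luciferase reporter were pretreated with compounds for 2 h, then induced with 1 uM (final) doxycycline hyclate for 16 h at 37 C. Antagonism was read as decreased ONE-Glo luminescence.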
# [15] = qHTS assay to identify small molecule agonists of the AP-1 signaling pathway - cell viability counter screen (AID 1159525); also: nearly all actives have a fitted effect of over 55% in size
# Method in brief: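 Intracellular ATP by Cell Titer Glo luminescence (30 min, RT) in the same ME-180 AP-1-bla wells after the 5 h compound exposure at 37 °C. Normalised to tetra n-octyl ammonium bromide and DMSO controls.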
# [16] = qHTS assay to identify small molecule agonists of the AP-1 signaling pathway (AID 1159526)
# [17] = biological target: Retinoic acid receptor RXR-alpha (Homo sapiens) (UniProt P19793); experiment: qHTS assay to identify small molecule agonists of the RXR signaling pathway (AID 1159527); also: nearly all actives have a fitted effect of over 35% in size; also: potency is read from the fitted curve at half-maximal effect
# Sequence of Retinoic acid receptor RXR-alpha (Homo sapiens) (P19793 whole entry, looked up): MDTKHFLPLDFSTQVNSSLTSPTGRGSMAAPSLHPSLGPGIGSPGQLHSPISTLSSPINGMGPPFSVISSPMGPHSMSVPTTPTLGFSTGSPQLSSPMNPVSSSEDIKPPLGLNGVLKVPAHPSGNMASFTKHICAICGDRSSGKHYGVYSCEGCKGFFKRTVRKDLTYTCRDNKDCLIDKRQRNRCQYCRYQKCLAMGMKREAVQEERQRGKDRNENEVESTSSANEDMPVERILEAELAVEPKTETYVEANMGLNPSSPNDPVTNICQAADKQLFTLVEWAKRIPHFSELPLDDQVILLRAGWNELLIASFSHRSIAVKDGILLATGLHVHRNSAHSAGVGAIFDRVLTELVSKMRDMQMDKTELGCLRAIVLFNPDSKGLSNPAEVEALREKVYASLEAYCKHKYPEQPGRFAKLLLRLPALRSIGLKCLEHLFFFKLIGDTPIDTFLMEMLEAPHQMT
# Method in brief: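 GeneBLAzer RXR-alpha-UAS-bla HEK 293T cells in medium with 2% charcoal-stripped FBS, pre-incubated 5 hr at 37 C, then exposed to compounds 16 hr. Beta-lactamase reporter read by FRET substrate, 2 hr room temperature, 460/530 nm emission.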
# [18] = qHTS assay to identify small molecule antagonists of the peroxisome proliferator-activated receptor delta (PPARd) signaling pathway - cell viability counter screen (AID 743213; active = well fitted curve in the direction sought with a large enough effect in the repeat runs; an effect the other way counts as inactive or inconclusive; also: nearly all actives have a fitted effect of over 50% in size)
# Method in brief: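 Cytotoxicity counter screen: CellTiter-Glo luminescence read 30 min after addition, in the same wells as the reporter assay. There, PPARd UAS-bla HEK293H cells (3000/well) were treated 17 h at 37 C with compound and 300 nM L165041.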
# [19] = biological target: Bile acid receptor (Homo sapiens) (UniProt Q96RI1); experiment: qHTS assay to identify small molecule antagonists of the farnesoid-X-receptor (FXR) signaling pathway (AID 743217; active = well fitted inhibition curve with a large enough effect in the signal ratio in the repeat runs, not every such curve was filed as active; the % refers to the signal ratio)
# Sequence of Bile acid receptor (Homo sapiens) (Q96RI1 whole entry, looked up): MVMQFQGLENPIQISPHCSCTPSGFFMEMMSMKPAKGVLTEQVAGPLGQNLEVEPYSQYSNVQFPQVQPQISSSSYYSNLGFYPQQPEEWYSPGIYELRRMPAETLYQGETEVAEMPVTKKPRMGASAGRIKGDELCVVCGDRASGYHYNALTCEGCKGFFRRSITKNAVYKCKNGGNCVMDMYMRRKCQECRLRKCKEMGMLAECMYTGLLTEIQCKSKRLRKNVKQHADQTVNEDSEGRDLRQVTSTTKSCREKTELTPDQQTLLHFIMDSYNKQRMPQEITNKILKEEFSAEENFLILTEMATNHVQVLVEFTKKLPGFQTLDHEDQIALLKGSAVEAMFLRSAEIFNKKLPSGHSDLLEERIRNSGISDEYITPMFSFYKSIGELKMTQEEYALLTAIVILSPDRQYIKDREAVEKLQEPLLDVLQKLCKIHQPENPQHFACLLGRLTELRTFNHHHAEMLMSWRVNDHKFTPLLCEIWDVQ
# Method in brief: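 FRET fluorescence after 2 h room-temperature LiveBLAzer loading gives the readout. Prior step: FXR-bla HEK 293T cells, seeded and incubated 5 h, received test compounds plus 50 uM final CDCA for 16 h at 37 °C.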
# [20] = biological target: Bile acid receptor (Homo sapiens) (UniProt Q96RI1); experiment: qHTS assay to identify small molecule agonists of the farnesoid-X-receptor (FXR) signaling pathway (AID 743220; active = well fitted activation curve with a large enough effect in the signal ratio in the repeat runs, not every such curve was filed as active; the % refers to the signal ratio)
# Method in brief: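 FXR-UAS-bla HEK 293T cells carrying a UAS-driven beta-lactamase reporter were plated for 5 h at 37C/5% CO2, then exposed to DMSO-dissolved Tox21 10K compounds for 16 h at 37C. A LiveBLAzer B/G FRET substrate was loaded for 2 h at room temperature before fluorescence reading.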
SMILES,outcome [1],outcome [2],outcome [3],outcome [4],outcome [5],outcome [6],outcome [7],outcome [8],outcome [9],outcome [10],Potency [11],outcome [12],outcome [13],outcome [14],outcome [15],Potency [16],Potency [17],outcome [18],outcome [19],outcome [20]
CC12CCCC=C1C(=O)OC2=O (centres undefined),inactive,inactive,inactive,inactive,inactive,inactive,inactive,inactive,inactive,inactive,inactive,inactive,inactive,inactive,inactive,inactive,inactive,,,
CCCC(=O)CC,,inactive,inactive,inactive,inactive,inactive,inactive,inactive,,inactive,inactive,inactive,inactive,inactive,inactive,inactive,inactive,inactive,,
c1coc(Cn2cccc2)c1,inactive,,,inactive,inactive,,,inactive,inactive,inactive,inactive,inactive,inactive,inactive,inactive,inactive,inactive,inactive,inactive,inactive
Cc1ccc(N)nc1,inactive,,inactive,inactive,inactive,,,inactive,inactive,inactive,inactive,inactive,inactive,inactive,inactive,inactive,inactive,inactive,inactive,inactive
O=S(=O)(O)c1cc(I)c(O)c2ncccc12,,inactive,inactive,inactive,inactive,,,inactive,inactive,inactive,inactive,inactive,inactive,inactive,inactive,inactive,inactive,inactive,,
C[C@@H]1CCC[C@H](C)N1CCCC(O)(c1ccccc1)c1ccccn1 (some centres undefined),inactive,inactive,,inactive,inactive,,,,,inactive,inactive,inactive,inactive,inactive,inactive,inactive,inactive,,,
C=C(C)C(=O)OCCCC,,inactive,inactive,inactive,inactive,,,inactive,inactive,inactive,inactive,inactive,inactive,inactive,inactive,inactive,inactive,inactive,,
CCCc1ccc(O)c(OC)c1,inactive,,,inactive,inactive,inactive,,inactive,,inactive,inactive,inactive,inactive,inactive,inactive,inactive,inactive,inactive,,
C=CCOC(=O)CCCCCCCC,inactive,,,inactive,inactive,inactive,inactive,,inactive,inactive,inactive,inactive,inactive,inactive,inactive,inactive,17.5 µM (active),inactive,inactive,inactive
